The source of these data is the supplement of paper PMC10941209.

In the assay the test system is HFF. Kind of assay: cell viability relative to DMSO control; higher = less cytotoxic. Particulars: 1 µM; 72 h. The method, then: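 Single-dose cytotoxicity screen of the MMV Pandemic Response Box at 1 uM on human foreskin fibroblasts (HFF), 72 h at 37 C. Viability measured by MTT (OD 550 nm) and normalised to the DMSO control (% survival).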
By cell viability is commonly meant the share of living cells, or the viability signal relative to a control. Turning to `O=S(=O)(NCB(O)O)c1cc2c(Cl)ccc(Cl)c2s1`, the cell viability was 68%.
In the case of `O=c1ccc2ncc(=O)n3c2n1CC3CN1CCC(NCc2cc3c(cn2)OCCC3)CC1` (stereo not given) it was 60%; in that of `CCCCCCCCCN1C[C@@H](O)[C@H](O)[C@@H](O)[C@@H]1CO`, 84.2%; in that of `COc1cc(Cc2cnc(N)nc2N)cc(OC)c1OC`, 64.8%.
In the case of `O=c1[nH]c(=O)n(Cc2cccc(Oc3ccccc3)c2)cc1Nc1ccccc1` it was 63.8%.
In the case of `CCOc1noc2cc(OCCC3CCN(c4ccc(C)nn4)CC3)ccc12` it was 53%.
`C[C@@H]1O[C@@H]1P(=O)(O)O`: the cell viability amounted to 65%.
Regarding `O=C(CSc1nnc(Br)n1-c1ccc(C2CC2)c2ccccc12)Nc1ccc(C(=O)O)cc1Cl`, the cell viability is 66.5%.
The result for `COC(=O)Nc1nc2cc(Sc3ccccc3)ccc2[nH]1` reads 71.9%; that for `CC[C@H](CO)Nc1nc(NCc2ccccc2)c2ncn(C(C)C)c2n1`, 68.9%.
Regarding `COC1CC2CCC(C)C(O)(O2)C(=O)C(=O)N2CCCCC2C(=O)OC(C(C)CC2CCC(OCCO)C(OC)C2)CC(=O)C(C)/C=C(\C)C(O)C(OC)C(=O)C(C)CC(C)/C=C/C=C/C=C/1C` (stereo not given), the cell viability worked out at 60.8%.
The result for `C[Si]1(C)CCN(Cc2cc(-c3ccc(Cl)cc3)n(-c3ccc(Cl)cc3)n2)CC1` reads 82.5%; that for `CN(C/C=C/C#CC(C)(C)C)Cc1cccc2ccccc12`, 64.9%.
The result for `Cc1c(N)cccc1Cn1ccc(OCCc2cccs2)cc1=O` reads 60.5%.
The result for `CC[C@@H]1C(=O)OC[C@@H]1Cc1cncn1C` reads 62.8%; that for `O=C(O)c1cc(-c2ccc(Br)cc2)nc2ccc(Cl)cc12`, 57.6%.
In turn, `CC1CN(c2ncnc3c2c(-c2ccccc2)cn3-c2ccc(F)cc2)CC(C)O1` (stereo not given) registered a cell viability of 75.3%.
Molecule `NC(=O)[C@@H]1CC[C@@H]2CN1C(=O)N2OS(=O)(=O)O` registered a cell viability of 69.1%.
`O=C(O)CCNC(=O)c1ccccc1`: the cell viability stood at 66.9%.
The molecule `C(=C\c1nc2ccccc2[nH]1)/c1ccc2c(c1)OCO2` showed a cell viability of 63.4%.
The molecule `Nc1nc(NC2Cc3ccc(F)cc3C2)nc(N2CCCCC2)n1` (stereo not given) displayed a cell viability of 72.4%.
`O=c1cc(NCCCN[C@@H]2CCOc3c(Br)cc(Br)cc32)[nH]c2ccsc12` returned a cell viability of 79.4%.
The result for `CC(C)Oc1ccc(-n2cnc3cc(/C=C\c4ccc(C(C)(C)O)cc4)ccc32)cc1` reads 64.2%; that for `O=C(/C=C/n1cnc(-c2cc(C(F)(F)F)cc(C(F)(F)F)c2)n1)NNc1cnccn1`, 59.7%; that for `O=C(O)c1ccccc1Sc1ncnc2sc3c(c12)CCC3`, 67.7%.
The result for `CC(C)(C)c1ccc(OCCn2nc(C(=O)O)c3ccccc3c2=O)cc1` reads 70%; that for `COc1ccc(C(C)(C)C)cc1NC(=O)C(=O)c1ccc(OCCN2CCOCC2)c2ccccc12`, 69.1%.
Consider `COc1ccc(C)cc1NC(=O)c1ccc(S(=O)(=O)N2CCCCC2)cc1`, for which the cell viability is 76.4%.
In the case of `CC[C@@H](CO)NCCN[C@@H](CC)CO` it was 76.1%; in that of `CCCC1(C2CC2)c2cc(Cl)ccc2NC(=O)N1C` (stereo not given), 62.3%.
In turn, `Cc1cc(-c2ccccc2)c(C(=O)C(=O)Nc2ccc(N3CCN(c4ncc(F)cn4)CC3)cc2)n1C` displayed a cell viability of 76.8%.
In the case of `CCC(CC)[C@H](NC(C)=O)[C@@H]1[C@H](O)[C@@H](C(=O)O)C[C@H]1NC(=N)N` it was 73.5%.
The result for `COc1ccc2c(c1OC)C(=O)OC2C1c2c(cc3c(c2OC)OCO3)CCN1C` (stereo not given) reads 74.8%; that for `CCC[C@@H]1C[C@@H](C(=O)N[C@@H]([C@H]2O[C@H](SC)[C@H](O)[C@@H](O)[C@H]2O)[C@H](C)Cl)N(C)C1`, 66.8%.
`CCOC(=O)/C=C/[C@H](C[C@@H]1CCNC1=O)NC(=O)[C@H](CC)n1cccc(NC(=O)c2cc(C)on2)c1=O` yielded a cell viability of 68.3%.
In the case of `O=S(=O)(NCB(O)O)c1ccc(-c2nnn[nH]2)cc1C(F)(F)F` it was 70.9%; in that of `COc1ccc(NS(=O)(=O)c2ccc(Cl)s2)cn1`, 72.2%.
In the case of `NCC(=O)Nc1ccc(-n2nc(C(F)(F)F)cc2-c2ccc3c(ccc4ccccc43)c2)cc1` it was 80.7%; in that of `CN(C)[C@@H]1C(=O)C(C(N)=O)=C(O)[C@@]2(O)C(=O)C3=C(O)c4c(O)c(NC(=O)CN5CCCC5)cc(F)c4C[C@H]3C[C@@H]12`, 66%.
The result for `Cc1nc(N(C)C(=O)Cc2ccc(-c3ccccn3)cc2)sc1S(N)(=O)=O` reads 66.3%.
